The values below come from PubChem BioAssay (NCI).

The panel holds about 83,000 compounds, 20% with a hit somewhere; the sample as a whole holds those more often.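 Note: values are percent growth. 100 is the growth of untreated cells, values between 100 and 0 indicate rising inhibition; between -100 and 0 indicates cell death.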 A number with no mark means an inactive call. Activity calls are given as the source filed them. The calls were made as follows: active = growth percent below 10; inactive = the rest.

What all share (assay): NCI-60 one-dose screen, 48 h (100 = growth as untreated, 0 = no growth, -100 = all killed)
What all share (conditions): 10 µM unless noted

The subject of test [1] is NCI-H23 lung.
In test [2] the test system is NCI-H226 lung.
Test [3] relates to NCI-H322M lung.
In test [4] the test system is HOP-62 NSCLC.
Test [5] relates to NCI-H460 lung.
Test [6] has as its system HOP-92 NSCLC.
Test [7] concerns NCI-H522 lung.
The test system of test [8] is A549/ATCC NSCLC.
For test [9], the system named is 786-0 renal.
The subject of test [10] is COLO 205 colon.
Test [11] deals with DU-145 prostate.
Test [12] concerns K-562 leukemia.
The test system of test [13] is MALME-3M melanoma.
Test [14] deals with MDA-MB-231 breast.
The test system of test [15] is RXF 393 renal.
Test [16] relates to SF-268 CNS.
Test [17] deals with SF-295 CNS.
Test [18] concerns SF-539 CNS.
The subject of test [19] is UACC-257 melanoma.
The subject of test [20] is M14 melanoma.

Take `CC(C)CCSc1nc(N)nc2nc[nH]c12`: the growth was 104% in test [1]; 96.7% in [2]; 143% in [3]; 102% in [4]; 96.8% in test [5]; 76.4% in [6]. In addition, the growth was 79.9% in test [7]; 104% in test [8]; 95.9% in test [9]; 102% in test [10]; 107% in test [11]; 81.7% in test [12]. The growth in [13] is 250%; in test [14], 106%; in [15], 106%; in test [16], 108%; in [17], 132%; in test [18], 87.4%. Moreover, the growth is 113% in [19] and 91.6% in [20].
On to `c1ccc(-c2nc(N3CCCNCC3)c3nc(-c4ccccc4)oc3n2)cc1`, for which the growth in test [1] is 22.3%; in test [2], 49.9%; in test [3] it was 93.7%; in [4] it was 78.2%; in test [5] it was -50.1% (active); in test [6], 42.4%. In addition, the growth in [7] was 26.4%; in test [8], -38.8% (active); in test [9], 67%; in test [10], -79.2% (active); in test [11], -18.4% (active); in [12], 0.76% (active). The growth in test [13] is 76.9%; in test [14], -3.19% (active); in test [15], 27.1%; in [16], 52%; in [17] it was 96.2%; in test [18], 76.3%. Further, the growth in test [19] was 100%; in test [20] it was 95.7%.
For the compound `CC1=CCc2ccccc21`, the growth in [1] was 97.6%; in test [2], 95.3%; in test [3], 91.3%; in [4] it was 101%; in [5], 99.8%; in test [6], 82%. In addition, the growth was 90.5% in [7]; 97.1% in [8]; 103% in [9]; 105% in test [10]; 111% in test [11]; 94.1% in test [12]. Moreover, the growth in [13] is 101%; in [14], 94.5%; in test [15], 111%; in [16] it was 110%; in test [17], 101%; in test [18] it was 112%. Also, the growth in [19] and in test [20] was 105% in each case.
Regarding `Cc1cccc(C[C@H](NC(=O)Nc2ccc(Cl)cc2F)C(=O)N[C@@H]2C(=O)N3C[C@H](O)C[C@H]3C(=O)N3CCCC[C@H]3C(=O)N[C@@H](C)C(=O)N3C[C@H](C)C[C@H]3C(=O)O[C@H]2C)c1`, the growth is 25.7% in test [1]; 20.9% in test [2]; 34% in [3]; 24% in [4]; 2.42% (active) in [5]; -7.02% (active) in [6]. Further, the growth in test [7] was 14.7%; in test [8] it was 17.9%; in [9], 11%; in [10], -30.9% (active); in [11], 15.1%; in [12] it was 12.5%. The growth is 7.7% (active) in test [13]; -32.6% (active) in [14]; -18.1% (active) in test [15]; 11.6% in [16]; -21.3% (active) in test [17]; 7.42% (active) in [18]. Besides, the growth in [19] was 14.9%; in [20], 3.02% (active).
Regarding `CC1(C)CC(=O)c2c(ccc(C(=O)C[C@@H](N)CO)c2N)O1`, the growth in [1] was 45.9%; in test [2], 27.5%; in [3] it was 5.96% (active); in [4], 2.01% (active); in test [5], 4.1% (active); in test [6], 82.7%. The growth was 20.1% in test [7]; 15.3% in test [8]; 66.7% in [9]; 17.9% in test [10]; 18.2% in [11]; 25.9% in test [12]. Further, the growth was 51.2% in test [13]; 20.4% in test [14]; 16.6% in test [15]; 14.9% in [16]; 21.2% in test [17]; -3.9% (active) in test [18]. Besides, the results for the growth in test [19] and in [20] were 16.6% and -37.5% (active), respectively.
In the case of `COC(=O)c1cc(O)c2c(c1C(=O)OC)C[C@H]1[C@@H]3CC=C4C[C@@H](O)CC[C@]4(C)[C@H]3CC[C@]21C`, the growth in [1] is 46%; in test [2] it was 70.6%; in test [3], 66%; in [4] it was 20.4%; in test [5] it was 64.6%; in test [6] it was 18.6%. The growth in test [7] is 50%; in [8], 38.5%; in [9], -56.1% (active); in test [10], 83.1%; in [11], 79%; in [12], 20%. The growth in test [13] is 28.3%; in test [14], 2.21% (active); in test [15], -60.6% (active); in test [16] it was 66.8%; in test [17] it was -14.5% (active); in [18], 8.9% (active). Further, the results for the growth in [19] and in test [20] were 14.3% and 11.6%, respectively.
On to `CCOC(=O)C(C(C)=O)c1nc2sc3cc(Cl)c(Cl)cc3n2c(=O)c1C#N` (stereo not given), for which the growth in test [1] is 94.7%; in [2] it was 95.3%; in test [3], 114%; in [4], 109%; in [5], 92.7%; in test [6], 76.8%. The growth in [7] was 62.9%; in [8] it was 108%; in test [9], 114%; in test [10], 108%; in [11] it was 109%; in [12], 92%. Also, the growth in test [13] was 95.5%; in test [14], 87.2%; in [15], 179%; in [16], 103%; in [17] it was 103%; in test [18], 86.2%. Also, the growth was 118% in test [19] and 104% in test [20].
